From PubChem BioAssay AID463173 (ICCB-Longwood Screening Facility, Harvard Medical School, 2010)
Out of some 52,000 compounds screened, about 4,300 (8.3%) were called active. This is one part of a sample in which actives are shown more often than they occur. Unmarked numbers belong to inactive results. No stated cut-off is given here; in the data, active means survival mostly below about 52% (no sharp cut-off); inactive means mostly above about 56%.

System: DeltatarO mutant
Assay: growth inhibition of S. aureus wild type versus tarO mutant, primary screen, teichoic acid synthesis inhibitors, RN4220, OD600 (AID 463173)
Settings: OD600, 18 h, active compounds read low, screened at 18.75 µg/mL (by protocol)

Structure (SMILES)	survival
Cc1ccc(NC(=O)c2oc3ccccc3c2NC(=O)C23CC4CC(CC(C4)C2)C3)cc1	75%
C=CCn1c(C)c(C=C(C#N)C#N)c2ccccc21	99%
CCNC(=O)c1sc2ccccc2c1Cl	105%
CCOC(=O)c1c(C)[nH]c(CCC(=O)NCc2ccc(OC)c(OC)c2)c1C	81%
COc1ccc(CCNC(=O)C2COc3ccccc3C2)cc1OC (stereo not drawn)	75%
CC1CCCCN1C(=O)CSc1nnc(-c2ccccc2Cl)o1 (stereo not drawn)	74%
Cc1ccc(-c2nnn(CC(=O)N(Cc3ccccc3)C(C(=O)NC3CCCC3)c3ccco3)n2)cc1 (stereo not drawn)	64%
CCN(CC)S(=O)(=O)c1ccc2nc(NC(=O)c3ccc(Br)o3)sc2c1	87%
CCOC(=O)c1ccc(CSc2nnc3cc(C)c4ccccc4n23)cc1	95%
COc1ccc(OCc2nc3ccccc3n2C(C)C)cc1	88%
COc1ccccc1CNS(=O)(=O)c1cc(Br)cc2c1N(C(C)=O)C(C)C2 (stereo not drawn)	53%
CCOc1ccc(NC(=O)c2c(NC(=O)c3ccco3)sc3c2CCC(C(C)(C)C)C3)cc1 (stereo not drawn)	68%
Nc1c(C(=O)Nc2ccc(C(=O)O)cc2)sc2nc3c(cc12)CCCC3	42% (active)
CCOC(=O)c1[nH]c2ccccc2c1NC(=O)c1ccccc1OC	51% (active)
CCc1cccc(NC(=O)CSc2nnc(-c3cc4occc4n3C)n2-c2ccccc2C)c1	89%
COc1cc(Cl)c(C)cc1NC(=O)CCn1c(=O)c2cccn2c2cccnc21	83%
CC1CCN(S(=O)(=O)c2ccc3c(c2)N(CC(=O)O)C(=O)CO3)CC1	94%
Cc1ccccc1Cn1c(CN2CCC(C(=O)NCc3ccc(Cl)cc3)CC2)cc2ccccc21	67%
Cc1nc2c(C(=O)NCc3ccccc3Cl)c[nH]n2c(=O)c1Cc1cccc(Cl)c1	-16% (active)
Cc1ccc(S(=O)(=O)N2CCCc3cc(NS(=O)(=O)c4cccc(Cl)c4)ccc32)cc1	68%
CCOc1cccc(-c2nc3ccccc3c(=O)o2)c1	35% (active)
CNS(=O)(=O)c1cc(-c2nnc(Nc3cc(C)ccc3C)c3ccccc23)ccc1C	69%
Cc1ccccc1S(=O)Cc1ccc(C(=O)N2CCN(c3cccc(C)c3C)CC2)o1 (stereo not drawn)	61%
O=C(c1ccc(F)cc1)n1nc(-c2cccnc2)nc1NCc1ccc(F)cc1	73%

Structure (SMILES)	survival
CCCCN(Cc1ccccc1)S(=O)(=O)c1cc(Br)cc2c1N(C(=O)C1CC1)CC2	57%
CCOC(=O)c1noc2nc(C)n(Cc3cccc(C#N)c3)c(=O)c12	87%
CN(C)c1ccc(C(=O)Nc2c(C(=O)NC(C)(C)C)oc3ccccc23)cc1	57%
O=C(c1ccco1)c1cn(CCOc2ccc(F)cc2)c2ccccc12	99%
CCN(CC)C(=O)CSc1nc(-c2ccccc2F)nc2c1Cc1c(CO)cnc(C)c1O2	101%
COc1ccc(OC)c(NC(=O)CSC2=Nc3ccccc3C3=NC(CC(=O)NCc4ccco4)C(=O)N23)c1 (stereo not drawn)	99%
Cc1ccc(C(=O)CC2(O)C(=O)N(CCc3ccccc3)c3ccc(Cl)cc32)cc1 (stereo not drawn)	17% (active)
Cn1c(C(O)c2ccccc2)n[nH]c1=S (stereo not drawn)	93%
COc1ccc(Cn2ccn(Cc3cccc(Cl)c3)c(=O)c2=O)cc1	112%
CCOC(=O)c1ccc2ncc(C(=O)OCC)c(Nc3ccc(C)c(Br)c3)c2c1	39% (active)
CCCCN1C(=O)CN(C2CCCCCC2)C(=O)C1c1ccc(OCCC)c(OC)c1 (stereo not drawn)	66%
Cc1nc2nc(SCC(=O)NCCc3ccccc3)nn2c(C)c1Cc1c(F)cccc1Cl	37% (active)
Cc1nc2ccc(S(=O)(=O)CCC(=O)Nc3ccc(C(C)C)cc3)cc2s1	50%
CCCCOc1ccc(C2=NC(c3ccncc3)=Nc3ccc(OCC)cc3N2)cc1	75%
COc1ccc(Cl)cc1NC(=O)C(OC)c1ccccc1 (stereo not drawn)	83%
O=C(CSc1ncc(-c2ccccc2)[nH]1)Nc1cccc(O)c1	89%
Cc1ccc(NC(=O)Cn2c(CCC(=O)O)ccc2-c2cccs2)cc1	56%
COc1ccc(NC(=O)CSc2ccc3nc(-c4ccccc4)cn3n2)cc1OC	113%
O=C(CN1Cc2ccccc2C1=O)Nc1cc(F)ccc1F	81%
CCCCNc1cc(N2CCN(C3CCCCC3)CC2)c2noc3c2c1C(=O)c1ccccc1-3	-5% (active)
O=C(/C=C/c1ccccc1)Nc1nc2n(n1)C(c1ccc(F)cc1)C=C(c1ccccc1)N2 (stereo not drawn)	44% (active)
COc1cccc(C(=O)Nc2c3c(nn2-c2ccc(C)cc2C)CS(=O)(=O)C3)c1OC	116%
CCOC(=O)c1c(C)n(-c2ccccc2)c2ccc(OC(=O)c3cccc(C)c3)cc12	63%
Cc1cc(C)cc(NC(=O)Cn2c(=O)n(Cc3ccco3)c(=O)c3oc4ccccc4c32)c1	106%

Structure (SMILES)	survival
O=C(Nc1nc2ccc(Cl)cc2s1)c1cc(=O)c2ccccc2o1	32% (active)
Cc1ccc(CCNC(=O)c2ccc3[nH]c(C)c(C)c3c2)cc1	116%
CCCSCCCNC(=O)C1CCN(C(=O)c2cc3sccc3n2C)CC1	109%
O=C(CSc1nc2ccccc2nc1Cc1ccc(Cl)cc1)NCCc1ccccc1	69%
O=C(COc1ccccc1F)Nc1ccc(-c2nc3ccccc3s2)cc1	67%
CC1Cc2ccccc2N1C(=O)CSc1nnc(-c2ccccc2Cl)o1 (stereo not drawn)	49% (active)
CCC(C)c1ccc(OCC(=O)Nc2cccc(-c3nc4ncccc4o3)c2)cc1 (stereo not drawn)	19% (active)
O=S(=O)(c1ccc2nc(Nc3ccc(Br)cc3F)ccc2c1)N1CCCCC1	70%
Cc1ccc(-c2n[nH]c3c2C(c2cccs2)N(c2ccc(Cl)cc2)C3=O)cc1 (stereo not drawn)	62%
COC(=O)c1ccc(-c2nc3ccc(C)cc3o2)cc1	102%
O=C(c1cc2c(s1)-c1ccccc1OC2)N1CCN(c2ccccc2F)CC1	41% (active)
CCOc1ccc(CN(C(=O)c2cc(=O)c3cc(C)cc(C)c3o2)C2CCS(=O)(=O)C2)cc1 (stereo not drawn)	56%
O=C(COCc1cc(-c2cccs2)on1)Nc1cccc(Cl)c1Cl	75%
CCc1cccc(C)c1NC(=O)C1CCN(c2nnc(C)c3c(C)n(-c4ccccc4)nc23)CC1	77%
CCc1nn(CCCC(=O)NCc2cc(Br)ccc2OC)c(=O)c2cc3occc3n12	46% (active)
CCCCNC(=O)C1CCCN(Cc2nc(-c3ccc(Cl)cc3)oc2C)C1 (stereo not drawn)	77%
COc1ccc(CNC(=O)CCCc2nnc3n(CCC(C)C)c(=O)c4sccc4n23)cc1	93%
N#Cc1nc(-c2ccc(COc3ccc(Cl)cc3)o2)oc1N1CCC(C(N)=O)CC1	34% (active)
COc1ccc(-c2cc(C(F)(F)F)n3nc(C(=O)Nc4cc(C(F)(F)F)ccc4Cl)cc3n2)cc1OC	152%
O=C(Cn1c(=O)ccc2cc(S(=O)(=O)N3CCCC3)ccc21)NCc1ccc(Cl)cc1	102%
COC(=O)c1c(NC(=O)c2nc(SCc3cccc(C)c3)ncc2Cl)sc2c1CCCC2	113%
O=C(NCCSc1c[nH]c2ccccc12)c1ccccc1Cl	57%
COc1ccc(Br)cc1C(=O)Nc1ccc(-c2nc3ncccc3o2)cc1C	41%
Cc1cc2ccccc2n1-c1ccc(C(=O)N2CCC(C(=O)NCc3ccc(Cl)cc3)CC2)s1	67%

Structure (SMILES)	survival
CCCCn1c(=O)c2oc3ccccc3c2n(CC(=O)Nc2cc(C)ccc2C)c1=O	44% (active)
COc1ccc(-c2noc(CN(C)S(=O)(=O)c3c(C)cc(C)cc3C)n2)cc1OC	45%
COc1ccccc1NC(=O)Cn1c(=O)n(Cc2ccc3c(c2)OCO3)c(=O)c2oc3ccccc3c21	77%
Cc1cccc(NC(=O)c2cnc3sc(N4CCCC4)nn3c2=O)c1C	73%
O=C(Nc1ccc(Br)c2cccnc12)c1cccc2ccccc12	29% (active)
Cc1ccc(N2CCN(C(=O)NCc3noc4ccccc34)CC2C)cc1 (stereo not drawn)	30% (active)
CCOC(=O)c1cnc2c(ccc3ccccc32)c1Nc1ccccc1O	69%
C=CCc1c(C)nc(SC)nc1Nc1ccc(C(=O)O)cc1	113%
COc1ccc(-c2cc(NCc3ccc(F)cc3)n3cnnc3n2)cc1	61%
O=C(CSc1nc2c([nH]c3ccccc32)c(=O)n1-c1ccccc1)c1ccc(Cl)cc1	92%
Cn1cc(C(=O)Nc2ccc(C#N)cc2)c2ccccc2c1=O	63%
O=S(=O)(c1ccc(F)cc1)N(Cc1nc(-c2ccc(Cl)cc2)no1)C1CCCCC1	76%
O=C(O)c1cccnc1N1CCOCC1	84%
CN(CC(=O)NCc1ccccc1Cl)S(=O)(=O)c1ccc2c(c1)c(=O)n(C)c(=O)n2C	130%
Cc1nn(-c2ccc(N3CCCC3)nn2)c(C)c1CCC(=O)Nc1ccccc1	83%
CN(C)CCCN(C(=O)c1ccc2c(c1)OCCO2)c1nc2ccccc2s1	94%
CCn1c(SCC(=O)c2ccc(Br)cc2)nnc1-c1ccncc1	99%
COc1cccc(C(=O)N(Cc2ccc(N(C)C)cc2)Cc2ccco2)c1	69%
CC(C)Cn1c(N2CCN(C(=O)c3sc4ccccc4c3Cl)CC2)nc2ccccc21	89%
CCOC(=O)Cn1c(=N)n(Cc2ccc(C(C)(C)C)cc2)c2ccccc21	103%
COc1ccc(OC)c(NC(=O)CCc2nc(-c3ccc(C)cc3)no2)c1	70%
